The record followed here is PubChem BioAssay (NCI).

Compounds without any hit were thinned out: in the full panel of roughly 83,000, 20% have a hit.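 Negative percent growth values reflect cell death: -40 means 40% of the cells present at the start died, and -100 means all died.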 Unmarked numbers belong to inactive results. Calls of active or inactive are those of the source. The calls were made as follows: active = growth percent below 10; inactive = the rest.

Among the test systems are HCT-15 colon; HT29 colon; SNB-75 CNS; SNB-19 CNS; U251 CNS; PC-3 prostate; SK-MEL-5 melanoma; UACC-62 melanoma; LOX IMVI melanoma; SK-MEL-28 melanoma.
What all share (assay): NCI-60 one-dose screen, 48 h (100 = growth as untreated, 0 = no growth, -100 = all killed)
Holding throughout (conditions): 10 µM unless noted

Consider `COc1ccc(Cn2cc3c(c2-c2cc(OC)c(OC)c(OC)c2)CCc2c(CO)noc2-3)cc1`, for which the growth with HCT-15 colon is 17.6%; in the experiment on HT29 colon, 8.14% (active); in the experiment with SNB-75 CNS, 40%; in the experiment on SNB-19 CNS, 30.2%; in the experiment with U251 CNS, 11.2%; in the experiment with PC-3 prostate, 26.5%. Besides, the growth in the experiment with SK-MEL-5 melanoma is 5.04% (active); in the experiment with UACC-62 melanoma, 12.7%; in the experiment on LOX IMVI melanoma, 30.6%; in the experiment on SK-MEL-28 melanoma it was 54%.
As to `Cc1cc(-c2ccccc2)nc2ccccc12`, the growth in the experiment on HCT-15 colon is 97.5%; in the experiment with HT29 colon, 113%; in the experiment with SNB-75 CNS it was 86.9%; with SNB-19 CNS it was 101%; in the experiment with U251 CNS it was 97.4%; in the experiment on PC-3 prostate, 99.8%. The growth in the experiment with SK-MEL-5 melanoma was 95%; in the experiment with UACC-62 melanoma, 95.7%; with LOX IMVI melanoma, 98.5%; in the experiment with SK-MEL-28 melanoma, 114%.
As to `NN=C(c1ccc(Cl)cc1)c1ccc(Cl)cc1`, the growth in the experiment on HCT-15 colon is 90.4%; in the experiment with HT29 colon, 96.7%; in the experiment on SNB-75 CNS, 96.3%; with SNB-19 CNS, 98.9%; with U251 CNS it was 102%; with PC-3 prostate, 101%. Moreover, the growth with SK-MEL-5 melanoma is 107%; in the experiment with UACC-62 melanoma, 100%; in the experiment on LOX IMVI melanoma, 77.1%; in the experiment with SK-MEL-28 melanoma, 117%.
As for `C=C1C(=O)O[C@H]2[C@H]1CC/C(COC(=O)c1ccc(C#N)cc1)=C\CC[C@@]1(C)O[C@@H]21`, the growth with HCT-15 colon was -7.25% (active); with HT29 colon, -4.64% (active); with SNB-75 CNS, 77.3%; in the experiment with SNB-19 CNS, 47.7%; with U251 CNS, 40.6%; in the experiment with PC-3 prostate it was 50.6%. Further, the growth in the experiment on SK-MEL-5 melanoma was 42.9%; with UACC-62 melanoma, -25.2% (active); in the experiment with LOX IMVI melanoma it was -81.4% (active); in the experiment with SK-MEL-28 melanoma, 3.18% (active).
In the case of `O=C(NCCNc1nccc(-c2c(-c3cccc(O)c3)nc3sccn23)n1)Nc1cccc(C(F)(F)F)c1`, the growth with HCT-15 colon was 84.7%; in the experiment with HT29 colon it was 38.9%; in the experiment on SNB-75 CNS it was 66.2%; in the experiment on SNB-19 CNS it was 89.5%; in the experiment with U251 CNS, 81.6%; in the experiment on PC-3 prostate, 26.7%. For the same compound, the growth in the experiment with SK-MEL-5 melanoma was 53.5%; in the experiment on UACC-62 melanoma, 29.4%; with LOX IMVI melanoma it was 64.5%; in the experiment on SK-MEL-28 melanoma it was 48.8%.
Take `O=C(Nc1ccccc1F)Nc1ccccc1Cl`: the growth is 106% with HCT-15 colon; 91% in the experiment with HT29 colon; 85.7% in the experiment with SNB-75 CNS; 97.1% in the experiment with SNB-19 CNS; 92.3% in the experiment with U251 CNS; 108% in the experiment on PC-3 prostate. For the same compound, the growth in the experiment on SK-MEL-5 melanoma is 84%; in the experiment on UACC-62 melanoma, 73.2%; in the experiment with LOX IMVI melanoma, 93.3%; with SK-MEL-28 melanoma, 96.9%.
As for `COc1ccc(/C=C/C(=O)c2ccc(-n3cc(CN4CCN(c5cc6c(cc5F)c(=O)c(C(=O)O)cn6C5CC5)CC4)nn3)cc2)cc1OC`, the growth was 33.8% in the experiment on HCT-15 colon; 4.76% (active) in the experiment on HT29 colon; 65.5% in the experiment with SNB-75 CNS; 44.7% in the experiment on SNB-19 CNS; 10.6% in the experiment on U251 CNS; 9.95% (active) with PC-3 prostate. The growth was 50.9% in the experiment with SK-MEL-5 melanoma, 54.1% with UACC-62 melanoma, -1.51% (active) in the experiment on LOX IMVI melanoma and 34.6% with SK-MEL-28 melanoma.
For the compound `CC(C)Cn1cnc2c3ccccc3nc(NCn3nc(-c4cc(Cl)cc(Cl)c4Cl)oc3=S)c21`, the growth in the experiment with HCT-15 colon was 106%; in the experiment on HT29 colon it was 98.5%; in the experiment on SNB-75 CNS, 90%; in the experiment on SNB-19 CNS it was 111%; with U251 CNS it was 99%; with PC-3 prostate, 86.2%. Also, the growth in the experiment with SK-MEL-5 melanoma is 85.3%; with UACC-62 melanoma it was 90.1%; in the experiment on LOX IMVI melanoma, 86.7%; in the experiment with SK-MEL-28 melanoma it was 110%.
For the compound `CN(C)CCS(=O)(=O)Nc1cc(-c2ccc3ncnc(Nc4ccc(F)c(Cl)c4)c3c2)cnc1Cl`, the growth in the experiment on HCT-15 colon is -2.7% (active); with HT29 colon it was 2.45% (active); in the experiment on SNB-75 CNS, 9.33% (active); in the experiment on SNB-19 CNS, 41.6%; in the experiment with U251 CNS, -40.6% (active); with PC-3 prostate, 6.17% (active). For the same compound, the growth in the experiment with SK-MEL-5 melanoma is -71.9% (active); with UACC-62 melanoma, -2.94% (active); in the experiment on LOX IMVI melanoma it was -58.5% (active); in the experiment on SK-MEL-28 melanoma, -31.6% (active).
Take `CCC1(C(N)=O)CC2C=CC1CC2` (stereo not given): the growth is 109% in the experiment on HCT-15 colon; 106% with HT29 colon; 95.9% in the experiment on SNB-75 CNS; 90.2% in the experiment with SNB-19 CNS; 110% in the experiment with U251 CNS; 103% in the experiment on PC-3 prostate. The growth is 98.7% in the experiment on SK-MEL-5 melanoma, 104% in the experiment with UACC-62 melanoma, 96.2% in the experiment with LOX IMVI melanoma and 125% in the experiment on SK-MEL-28 melanoma.
On to `O=C(N/N=C/c1ccccc1O)c1ccccc1O`, for which the growth in the experiment with HCT-15 colon was 30.1%; with HT29 colon, 72.9%; with SNB-75 CNS it was 78.3%; in the experiment with SNB-19 CNS, 51.7%; in the experiment on U251 CNS, 36.2%; in the experiment with PC-3 prostate it was 39.6%. Also, the growth was 10.6% in the experiment on SK-MEL-5 melanoma, 24% in the experiment on UACC-62 melanoma, 12.8% in the experiment on LOX IMVI melanoma and 46.9% in the experiment on SK-MEL-28 melanoma.
On to `CCCCN(CCCC)c1ccc(C(=N)c2ccc(N(C)C)cc2)cc1`, for which the growth was -58.7% (active) in the experiment with HCT-15 colon; -50.8% (active) in the experiment with HT29 colon; -46.6% (active) with SNB-75 CNS; 6.19% (active) in the experiment with SNB-19 CNS; -17% (active) in the experiment with U251 CNS; -14.7% (active) in the experiment with PC-3 prostate. Also, the growth in the experiment with SK-MEL-5 melanoma is -99.8% (active); with UACC-62 melanoma it was -71.9% (active); in the experiment with LOX IMVI melanoma, -95.9% (active); in the experiment with SK-MEL-28 melanoma, -70.1% (active).
As for `CCNC(=O)Oc1ccc(/C(=C(/CC)Cc2ccccc2)c2ccc(OCCN3CCOCC3)cc2)cc1`, the growth was 39.4% in the experiment with HCT-15 colon; 28.6% with HT29 colon; 70.2% in the experiment with SNB-75 CNS; 76.7% with SNB-19 CNS; 52.8% in the experiment on U251 CNS; 20.2% in the experiment on PC-3 prostate. Besides, the growth in the experiment with SK-MEL-5 melanoma is 39.5%; with UACC-62 melanoma it was 73.2%; in the experiment on LOX IMVI melanoma it was 50.4%; in the experiment with SK-MEL-28 melanoma, 80.6%.
As for `COc1ccc2c(c1)C(=O)/C(=C/c1cccc(OCC(=O)c3ccccc3)c1)O2`, the growth with HCT-15 colon was 31.8%; in the experiment with HT29 colon, -15.7% (active); in the experiment with SNB-75 CNS, -8.04% (active); with SNB-19 CNS, 99.1%; in the experiment on U251 CNS, 41.5%; in the experiment on PC-3 prostate, -43.4% (active). The growth was 50.2% in the experiment with SK-MEL-5 melanoma, 67% in the experiment on UACC-62 melanoma, -5.01% (active) with LOX IMVI melanoma and -11.1% (active) in the experiment on SK-MEL-28 melanoma.
